Assay results published in PubChem BioAssay (EPA / NIEHS).
Inconclusive results are not listed. Some compounds were tested as several samples or in several runs, with calls that do not always agree. Activity calls are given as the source filed them. Rule for the calls: active = hit-call score of the fitted dose curve at least 0.9, where 1 is the maximum; inconclusive = response in the unintended direction; inactive = score below 0.9.

The compounds below were run against Estrogen receptor (Homo sapiens) (UniProt P03372) (assay: ATG_ERa_TRANS: Attagene TRANS-FACTORIAL HepG2 Assay for human Estrogen Receptor alpha (ERa) (AID 2282970)). Conditions: HepG2 Attagene TRANS ERa GAL4 reporter, mRNA.
Experimental: ATG_TRANS is a cell-based, multiplexed-readout assay that uses HepG2, a human liver cell line, with measurements taken at 24 hours after chemical dosing in a 24-well plate.ATG_ERa_TRANS is one of 30 assay component(s) measured or calculated from the ATG_TRANS assay. It is designed to make measurements of mRNA induction, a form of inducible reporter, as detected with fluorescence intensity signals by Reverse transcription polymerase chain reaction (RT-PCR) and Capillary electrophoresis technology.Data from the assay component ATG_ERa_TRANS was analyzed into 1 assay endpoint. This assay endpoint, ATG_ERa_TRANS, was analyzed in the positive analysis fitting direction relative to DMSO as the negative control and baseline of activity. Using a type of inducible reporter, measures of mRNA for gain-of-signal activity can be used to understand the reporter gene at the transcription factor-level as they relate to the gene ESR1. Furthermore, this assay endpoint can be referred to as a primary readout, because this assay has produced multiple assay endpoints where this one serves a reporter gene function. To generalize the intended target to other relatable targets, this assay endpoint is annotated to the nuclear receptor intended target family, where the subfamily is steroidal.
Human liver HepG2 cells are transiently transfected with multiple reporter transcription units (MRTUs) in 6-well plates using FuGene 6 reagent (Roche; 3 ml FuGene/1 mg DNA). The MRTU constructs are regulated by a cis-regulating element (promoter). […] A major difference between the CIS and TRANS system is that in CIS activities of endogenous TFs are measured, whereas the TRANS assay evaluates changes in activities of exogenous, chimeric NR-Gal4 proteins. […] At the end of 24 hour incubation, total RNA was isolated using TriZol reagent (Invitrogen). The isolated RNA is then reverse-transcribed using oligo(dT) primer and Mo-MLV reverse transcriptase (Invitrogen) with DNAse I (Ambion) treatment for 30 min. The one-tenth of the produced cDNA was amplified by PCR using Taq DNA polymerase (Invitrogen) and two reporter sequence-specific primers. The PCR products were fluorescently labeled by primer extension with 6-arboxyfluorescein (6-FAM) 5'-labeled reporter sequence-specific primer (2 min at 95 C, 20 s at 68 C and 10 min at 72 C) and these products were digested with 5U of HpaI (New England Biolabs) for 2h at 37 C. […] The raw capillary electrophoresis data was processed using Attagraph software (Attagene).

Estrogen receptor (Homo sapiens), sequence (P03372 whole entry, looked up, the tested form may be a part): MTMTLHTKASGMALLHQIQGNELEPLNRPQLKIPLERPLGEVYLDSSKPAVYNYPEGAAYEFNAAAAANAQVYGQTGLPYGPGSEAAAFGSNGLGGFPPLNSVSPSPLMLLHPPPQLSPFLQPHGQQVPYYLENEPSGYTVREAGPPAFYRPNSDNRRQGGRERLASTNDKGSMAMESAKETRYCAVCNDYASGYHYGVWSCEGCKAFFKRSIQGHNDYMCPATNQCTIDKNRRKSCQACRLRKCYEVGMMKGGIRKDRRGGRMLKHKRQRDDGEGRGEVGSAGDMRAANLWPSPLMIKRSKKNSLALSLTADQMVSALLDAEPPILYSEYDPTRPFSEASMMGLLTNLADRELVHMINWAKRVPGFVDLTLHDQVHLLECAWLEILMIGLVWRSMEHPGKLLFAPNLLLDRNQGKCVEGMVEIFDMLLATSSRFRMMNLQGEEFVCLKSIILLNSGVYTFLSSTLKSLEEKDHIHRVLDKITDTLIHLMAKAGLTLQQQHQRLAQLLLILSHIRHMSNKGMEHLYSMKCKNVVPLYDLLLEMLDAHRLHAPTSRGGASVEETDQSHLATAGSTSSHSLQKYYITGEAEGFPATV

outcome, inactive:
O=C(F)C(F)(F)C(F)(F)C(F)(F)C(=O)F, CCc1cccc(CC)c1N(COC)C(=O)CS(=O)(=O)O, CCN(CCC#N)c1ccccc1, NCCN, C=Cc1ccc(O)c(OC)c1, CCc1ccccc1O, O=C(O)C(F)(F)OC(F)(F)C(F)(F)OC(F)(F)C(F)(F)OC(F)(F)C(F)(F)C(F)(F)C(F)(F)F, c1cc[nH]c1, O=P(O)(O)CCC(F)(F)C(F)(F)C(F)(F)C(F)(F)C(F)(F)C(F)(F)C(F)(F)C(F)(F)F, C/C=C/C(=O)C1=C(C)CCCC1(C)C, O=c1cc(-c2ccccc2)oc2ccc3ccccc3c12, O=CC(F)(F)C(F)(F)C(F)(F)C(F)F, COc1ccccc1NC(=O)c1cc2ccccc2cc1O, Cc1cncc(C)c1, Clc1ccc(Nc2nnc(Cc3ccncc3)c3ccccc23)cc1, O=C(Nc1cccc([N+](=O)[O-])c1)c1cc2ccccc2cc1O, Cc1ccccc1OCC(=O)O, CCCCCCCCC(C)=O, FC(F)(F)C(F)(F)C(F)(F)C(F)(F)I, CC(C)(C)C1CCCCC1O (stereo not given), CN(C)CCOC(c1ccccc1)c1ccccc1, CCCCCCCCCC=CCC1CC(=O)OC1=O (stereo not given), CCCCC(CC)C(=O)OCCOCCOCCOCCOC(=O)C(CC)CCCC (stereo not given), NC(=NCCCCCCN=C(N)/N=C(\N)Nc1ccc(Cl)cc1)/N=C(\N)Nc1ccc(Cl)cc1, C=CC(=O)OCC(CO)(COCC(COC(=O)C=C)(COC(=O)C=C)COC(=O)C=C)COC(=O)C=C, O=C(O)CCC(F)(F)C(F)(F)C(F)(F)C(F)(F)C(F)(F)F, C=CCOCC(CO)(CO)CO

AC50, active:
O=C(O)C(F)(F)OC(F)(F)C(F)(F)OC(F)(F)C(F)(F)OC(F)(F)C(F)(F)C(F)(F)C(F)(F)F 26 µM, O=c1cc(-c2ccccc2)oc2ccc3ccccc3c12 2.05 µM, Cc1ccc2ccc3ccc(C)cc3c2c1 7.58 µM, CCCCCCc1ccc(N)cc1 11.6 µM, C=CC(=O)OCCC(F)(F)C(F)(F)C(F)(F)C(F)(F)C(F)(F)C(F)(F)C(F)(F)C(F)(F)F 11 µM, CCCCCCCCCCCCOC(=O)c1cc(O)c(O)c(O)c1 11.1 µM, Cc1ccc(C(=O)c2ccccc2)cc1 27.8 µM, Oc1ccc(Cc2ccccc2O)cc1 3.65 µM, O=C1c2ccccc2C(=O)c2c(O)c(O)cc(O)c21 4.9 µM, Cc1cccc2c1ccc1ccccc12 11.2 µM, CCCCCc1ccc(O)cc1 1.6 µM, C[N+](C)(CCCNS(=O)(=O)CCC(F)(F)C(F)(F)C(F)(F)C(F)(F)C(F)(F)C(F)(F)F)CC(=O)[O-] 0.0373 µM, O=C(O)CCC(F)(F)C(F)(F)C(F)(F)C(F)(F)C(F)(F)F 118 µM
